High-throughput results from PubChem.
HIF-2a block: HIF-2a reporter inhibitors, primary screen, luminescence, 786-0 RCC cells. inhibition, % at 18.8 µM. 786-0 RCC cells HIF-2a reporter, luciferase luminescence, overnight. 0.72% of 360,000 active;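 active = inhibition of the luminescence signal of 40% or more relative to plate controls, in a single-dose primary screen at 18.75 µM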
KKLEB cytotox: cytotoxicity in KKLEB CF airway cells, primary screen, cytotoxicity control for CF NF-kB inhibitor project, cell-based, uHTS, fluorescence assay plates; KKLEB CF airway cells viability, ATPlite luminescence, overnight; hits give low values; cells stimulated with P. aeruginosa culture filtrate; activity change (cytotoxicity), % at 5 µM; 0.36% of 360,000 active; AID 602141, 2011;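 active = corrected activity change at or below -50% at 5 µM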
CF NFkB block: inhibitors of PAF-induced NF-kB signaling, primary screen, cell-based, GFP fluorescence, uHTS; KKLEB NF-kB-GFP reporter, GFP fluorescence overnight; inhibition, % at 5 µM; 0.86% of 360,000 active; AID 588850, 2011;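 active = at least 50% inhibition at 5 µM, scaled per plate between neutral and stimulator controls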;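 note: PAF is a Pseudomonas aeruginosa culture filtrate used as stimulus; plate controls were PAF-stimulated DMSO wells for no effect and unstimulated DMSO wells for full effect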
TWEAK-Fn14 inh: inhibitors of TWEAK-Fn14 signaling, primary screen, luciferase reporter cells, uHTS | TWEAK-stimulated Fn14 reporter cells, luciferase luminescence, 8 h | inhibition, % at 10 µM | AID 1159606, 2016 | 2% of 360,000 active; in the data active = inhibition above about 50%
TROY signal inh: inhibitors of TROY-driven NF-kB signaling, primary screen, Q293 LMP1-TROYcd cells, NF-kB luciferase, uHTS; 0.98% of 360,000 active; Q293 LMP1-TROYcd NF-kB luciferase reporter, 4 h; inhibition, % at 10 µM;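 active = compounds whose plate-normalised and pattern-corrected inhibition of the luciferase reporter signal at the single screening dose is 50% or more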
Peg3 prom inh: Peg3 promoter-driven luciferase inhibitors, primary screen, cell-based, HeLa, luciferase luminescence; 1.7% of 360,000 active; inhibition, % at 20 µM; HeLa PEG-Prom luciferase reporter, overnight; AID 588405, 2011;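 active = inhibition of at least 50% at 20 µM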
CF NFkB conf: inhibitors of PAF-induced NF-kB signaling, retest, confirmation, cell-based, GFP fluorescence, single concentration | inhibition, % at 5 µM | 64% of 1,300 active | KKLEB CF airway cells, overnight | shares compounds with CF NFkB block; in the data active = inhibition above about 40%;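 note: stimulus PAF is a Pseudomonas aeruginosa filtrate and not platelet activating factor; plate controls were DMSO wells with stimulus for no effect and unstimulated DMSO wells for full effect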
Mdm2-MdmX confirm: retested Mdm2-MdmX interaction blockers, confirmation, cell-based, luminescence, single concentration, set 2; shares compounds with HIF-2a block; SaOS-2 split-luciferase Mdm2/MdmX complementation; inhibition, % at 8 µM; 99% of 740 active;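 active = mean inhibition of the luminescence signal across two replicates at or above 26 percent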
Target sequence (O15151 whole entry, looked up): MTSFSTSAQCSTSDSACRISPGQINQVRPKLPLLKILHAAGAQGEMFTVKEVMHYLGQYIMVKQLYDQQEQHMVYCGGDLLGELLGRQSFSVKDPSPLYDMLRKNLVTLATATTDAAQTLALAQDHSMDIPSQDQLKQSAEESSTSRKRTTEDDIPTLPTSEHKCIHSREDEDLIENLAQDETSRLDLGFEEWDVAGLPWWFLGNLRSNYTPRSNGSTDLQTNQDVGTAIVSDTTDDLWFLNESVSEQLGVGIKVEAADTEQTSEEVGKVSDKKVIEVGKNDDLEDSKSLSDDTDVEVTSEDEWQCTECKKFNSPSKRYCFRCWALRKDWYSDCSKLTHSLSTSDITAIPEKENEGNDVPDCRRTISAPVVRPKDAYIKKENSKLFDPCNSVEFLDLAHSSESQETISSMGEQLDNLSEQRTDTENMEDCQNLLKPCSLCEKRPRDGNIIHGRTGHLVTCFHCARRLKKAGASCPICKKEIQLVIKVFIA
Target sequence (Q00987 whole entry, looked up): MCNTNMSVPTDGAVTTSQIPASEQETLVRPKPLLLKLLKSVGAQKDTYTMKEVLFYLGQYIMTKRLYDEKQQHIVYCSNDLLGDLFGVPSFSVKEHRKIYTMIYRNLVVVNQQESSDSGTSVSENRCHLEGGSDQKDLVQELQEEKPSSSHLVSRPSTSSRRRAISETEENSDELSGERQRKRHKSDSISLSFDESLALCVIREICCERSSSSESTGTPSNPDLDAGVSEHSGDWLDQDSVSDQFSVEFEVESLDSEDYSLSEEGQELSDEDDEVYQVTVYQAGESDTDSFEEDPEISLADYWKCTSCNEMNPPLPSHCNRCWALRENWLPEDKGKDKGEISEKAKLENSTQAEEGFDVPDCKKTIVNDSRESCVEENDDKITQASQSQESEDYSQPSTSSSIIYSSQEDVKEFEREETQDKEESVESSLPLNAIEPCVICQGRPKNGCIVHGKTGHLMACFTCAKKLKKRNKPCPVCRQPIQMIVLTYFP
HIF-2a conf: HIF-2a reporter inhibitor retest, confirmation, luminescence, 786-0 RCC cells; shares compounds with HIF-2a block; 56% of 1,800 active; inhibition, % at 18.8 µM; AID 651580, 2012; HIF-2a luciferase reporter luminescence, overnight;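 active = mean inhibition across four replicates of at least 40 percent at the single tested concentration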
HIF-1a cs: HIF-1a luciferase reporter signal reduction – MiaPaCa-2 cells, single concentration, counter-screen for HIF-2a inhibitor project, confirmation; MiaPaCa-2 HIF-1a luciferase reporter, desferoxamine, overnight; shares compounds with HIF-2a block; inhibition, % at 18.8 µM; 72% of 1,800 active;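 active = mean inhibition of the reporter signal across four replicates at the single tested dose of 50% or more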
Active calls of the source: *; · = no result given. In the library only some 4% were active in any assay of this set; here they are far more common.

SMILES | HIF-2a block | KKLEB cytotox | CF NFkB block | TWEAK-Fn14 inh | TROY signal inh | Peg3 prom inh | CF NFkB conf | others
Nc1ncnc2c1c(-c1ccc(Oc3ccccc3)cc1)cn2C1CCCC1 | 67.0* | -9.8 | 52.8* | 7.8 | 17.1 | 71.5* | 80.8* | HIF-2a conf=54.7*;HIF-1a cs=64.7*
Nc1sccc1C(=O)NCCN1CCOCC1 | 1.8 | · | · | · | · | · | ·
CCCN(Cc1nnc(-c2cccs2)o1)C(=O)CN1C(=O)NC2(CCCCC2C)C1=O (configuration not stated) | 6.9 | 2.6 | -11.5 | 8.2 | -3.5 | 9.0 | ·
NC(=O)c1ccc(Nc2nc(C(N)COCc3ccccc3)cs2)cc1 (configuration not stated) | -1.4 | -4.0 | 21.2 | -0.4 | 1.1 | 11.0 | ·
COc1cc(C(=O)O/N=C(\N)Cc2ccc([N+](=O)[O-])cc2)cc(OC)c1OC | 16.3 | 5.8 | -30.0 | -37.5 | -11.9 | 21.5 | ·
CC1CCC(NC(=O)c2nc(Cn3ccc([N+](=O)[O-])n3)no2)CC1 (configuration not stated) | 9.5 | -2.5 | -8.7 | 2.9 | 7.9 | 2.9 | ·
COc1ccc(Cc2c(-c3ccco3)nc3ccc(Br)cn23)c(C)c1 | -20.9 | -25.7 | 53.4* | 57.1* | -7.1 | 4.7 | -13.1
O=C(Nc1ccncc1)c1c(Cl)cccc1Cl | 40.5* | -13.9 | 64.5* | 54.8* | 30.5 | 6.5 | 71.3* | HIF-2a conf=6.9;HIF-1a cs=14.1
COc1ccc(-c2cc3nc(C)c(CCC(=O)N4CCN(c5ccccn5)CC4)c(C)n3n2)c(OC)c1 | 4.6 | -9.0 | 8.3 | 10.8 | 5.1 | 22.1 | ·
CCn1c(SCC(=O)NC2CC2)nnc1-c1cccc(OC)c1 | 9.9 | 11.6 | -11.6 | 6.7 | 1.6 | 3.7 | ·
CCCCn1c(N)c(N(C)C(=O)c2c(C)nn(-c3ccccc3)c2C)c(=O)[nH]c1=O | -0.6 | -7.7 | -3.2 | 8.8 | 9.8 | -18.2 | ·
O=C(c1n[nH]c(=O)c2ccccc12)N1CCN(Cc2ccc3c(c2)OCO3)CC1 | 13.9 | 3.6 | 5.5 | 1.9 | 6.4 | 6.4 | ·
CC1(C(=O)NCc2ccccc2)CSCC(=O)N1Cc1cccc(F)c1 (configuration not stated) | 9.9 | · | · | · | · | · | ·
Cn1c(Sc2ccc(Br)cc2)c(C=O)c2ccccc21 | 29.9 | -12.1 | 67.4* | 54.9* | · | 37.5 | 98.2* | Mdm2-MdmX confirm=87.5*
CCCCOc1ccc(S(=O)(=O)N2CCN(c3ccc(N4CCN(CC)CC4)nn3)CC2)cc1 | 1.1 | -13.1 | 20.6 | -5.3 | -10.3 | 40.0 | ·
COc1cc(C(=O)N/N=C/c2coc3ccc(Cl)cc3c2=O)ccc1O | 19.4 | -14.8 | 61.4* | 42.5 | 24.7 | 0.4 | 38.7
COc1cccc(-c2ccc3ncnc(NCc4ccc5c(c4)OCO5)c3c2)c1 | -34.9 | -5.7 | 79.7* | 80.3* | 31.3 | -25.2 | 81.4* | Mdm2-MdmX confirm=85.0*
CCOc1cccc(-c2nnc3sc(C4CCCCC4)nn23)c1 | -26.1 | -10.8 | 66.1* | 16.7 | 25.4 | -7.2 | 84.6*
Cn1nnnc1Sc1ncnc2scc(-c3cccc(F)c3)c12 | 74.9* | -16.7 | 65.8* | 64.2* | 43.4 | 101.8* | 29.2 | Mdm2-MdmX confirm=103.0*;HIF-2a conf=53.7*;HIF-1a cs=104.0*
COc1ccc(C(=O)/C=C2/C(=O)Nc3ccccc32)c(OC)c1 | 90.6* | -40.5 | 84.1* | -3.8 | 38.3 | 103.0* | 28.8 | HIF-2a conf=63.5*;HIF-1a cs=88.0*
O=[N+]([O-])c1ccc(Cl)cc1Sc1nc2ccccc2o1 | 4.3 | -21.3 | 8.1 | 14.8 | -6.8 | -46.0 | ·
CC(C)N1CCN(Cc2cc3ccccc3[nH]2)CC1CCO (configuration not stated) | -9.9 | -9.4 | 5.7 | 4.4 | -13.8 | 20.6 | ·
COc1ccc(S(=O)(=O)N2CCCCC2)cc1NC(=O)c1ccc([N+](=O)[O-])o1 | 53.4* | -0.6 | 74.8* | 27.6 | -9.9 | 41.7 | -9.2 | HIF-2a conf=8.9;HIF-1a cs=76.5*
Cc1ccc(NC(=O)c2ccc(=O)[nH]c2)cc1S(=O)(=O)N1CCCCCC1 | 15.9 | -8.8 | 8.2 | 16.9 | 5.8 | 22.4 | ·
COc1ccc(-c2cnc3c(NC=O)cc(-c4ccc(C(=O)N5CCOCC5)cc4)cn23)cc1OC | 41.0* | -34.6 | 57.2* | -16.4 | 13.6 | 34.8 | 62.8* | HIF-2a conf=45.2*;HIF-1a cs=69.4*
SMILES | HIF-2a block | KKLEB cytotox | CF NFkB block | TWEAK-Fn14 inh | TROY signal inh | Peg3 prom inh | CF NFkB conf | others
CC1=CC(C)(C)Nc2ccc(OC(=O)CCN3C(=O)c4ccccc4C3=O)cc21 | 90.7* | 5.2 | 71.0* | 96.1* | 26.0 | 104.1* | -23.9 | HIF-2a conf=88.7*;HIF-1a cs=95.3*
O=[N+]([O-])c1cccc(CSC2=NCCN2S(=O)(=O)c2ccccc2)c1 | 20.2 | -1.1 | 16.8 | -13.2 | 19.4 | 14.0 | ·
COC(=O)c1cc(=O)n(Cc2ccc(OC)c(OC)c2)c(=Nc2ccc(F)cc2)s1 | 70.0* | -20.7 | 54.1* | 65.1* | 28.4 | 81.2* | -86.0 | HIF-2a conf=68.2*;HIF-1a cs=102.1*
Nc1ccc2nc(-c3ccccc3)c(-c3ccccc3)nc2c1 | 13.7 | -16.4 | 66.7* | 12.2 | 1.3 | 8.3 | 5.1
COc1cc(NC(=O)Cn2ncc(Cl)c(Cl)c2=O)c(C)cc1[N+](=O)[O-] | 92.6* | -36.9 | 93.1* | 98.2* | 68.4* | 98.3* | 99.8* | HIF-2a conf=98.1*;HIF-1a cs=105.5*
Oc1ccc(C[C@H]2CNC(=S)N2CC2CCCN2C[C@H](Cc2ccc(O)cc2)N2C[C@H](Cc3ccc(O)cc3)N(CC3CCCCC3)C2=S)cc1 (some centres not stated) | -36.2 | -13.3 | 58.6* | 96.4* | 44.9 | 43.1 | 59.3*
COc1cc2c(cc1OC)C(CNC(=O)C=Cc1cc(OC)c(OC)c(OC)c1)C2 (configuration not stated) | 15.7 | -6.0 | 0.3 | -4.9 | 7.0 | -1.9 | ·
N#CC1(NC(=O)Cn2ncc(Cl)c(Cl)c2=O)CCCCC1 | 86.6* | 2.7 | 80.7* | 77.7* | 55.3* | 93.5* | 13.9 | HIF-2a conf=58.9*;HIF-1a cs=107.0*
CN(C)CCCN(C(=O)CCOc1ccccc1)c1nc2c(F)cccc2s1 | 23.5 | -27.0 | 84.6* | 33.3 | 20.8 | 50.4* | 60.5*
Cc1ccccc1NC(=O)Cc1nc(COC(=O)c2ccc(S(C)(=O)=O)c([N+](=O)[O-])c2)cs1 | 33.0 | -16.0 | 77.2* | 69.0* | 46.1 | 101.2* | 25.3 | Mdm2-MdmX confirm=100.0*
COc1ccc2[nH]c(C)c(CCNC(=S)Nc3cc(C)ccc3C)c2c1 | 1.1 | -2.4 | 3.4 | 14.6 | 4.8 | 12.7 | ·
